Test [1] can be described thus: anti-His antibody binders, primary screen, artefact control for SMM control protein annotation, biochemical, small-molecule microarray, 635 nm fluorescence (AID 1128).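 Note: score merges feature fluorescence with signal-to-noise for each printed compound spot.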 To be noted: anti-His Alexa647 antibody binding, higher = more signal.
For test [2], the system named is Human papillomavirus type 1a E7 protein (residues 1-88). The experiment in a line: HPV1a E7 small-molecule binders, primary screen, biochemical, small-molecule microarray, residues 1-88, 635 nm (AID 1129). To be noted: small-molecule microarray binding, fluorescence 635 nm; higher = more signal.
Test [3] concerns the target Focal adhesion kinase 1 (Homo sapiens) (UniProt Q05397). In words: small-molecule microarray binders of FAK, primary screen, biochemical, 635/667 nm fluorescence, BSA, DTT (AID 1130).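 Note: composite of spot emission at 667 nm and signal to noise over triplicate slides.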 The settings on record: PTK2 binding, 635 nm fluorescence, higher = more signal.
Test [4] deals with Fibrinogen (Alexa647-labelled). In words: fibrinogen binders on compound microarrays, profiling panel, artefact control for SMM control-protein annotation, biochemical, small-molecule microarray, 635/667 nm fluorescence (AID 1131).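 Note: z-score merges 667 nm fluorescence with per-spot signal-to-noise over triplicate slides.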 The settings on record: fibrinogen-A647 binding fluorescence, higher = more signal.
Test [5] concerns the target Follistatin (Homo sapiens) (UniProt P19883). In words: follistatin binders on small-molecule microarrays, primary screen, biochemical, small-molecule microarray, 635/667 nm fluorescence (AID 1132). To be noted: FST binding, 635 nm fluorescence, higher = more signal.
In test [6] the target is Fibroblast growth factor 2 (Homo sapiens) (UniProt P09038). In words: FGF2 binders on small-molecule microarrays, primary screen, biochemical, small-molecule microarray, 635/667 nm fluorescence (AID 1133). To be noted: small-molecule microarray binding, FGF2, fluorescence 635/667; higher = more signal.
Test [7] is described as follows: mitochondrial membrane potential change in A549 cells, profiling panel, cell-based, JC-1 fluorescence, basal, 24 h, 100 nL (AID 1138).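 Note: A549 lung adenocarcinoma cells under basal conditions with no added stimulus; test concentration not given here.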 The settings on record: higher = more signal.
A further test deals with Lefty1. The experiment in a line: Lefty1 binders on small-molecule microarrays, primary screen, biochemical, small-molecule microarray, 635/667 nm fluorescence (AID 1139). To be noted: small-molecule microarray binding, fluorescence 635/667; higher = more signal.
The subject of test [8] is wheat germ agglutinin (Triticum aestivum), Alexa647-labelled. The experiment in a line: wheat germ agglutinin binders on compound microarrays, profiling panel, artefact control for SMM control-protein annotation, biochemical, small-molecule microarray, 635/667 nm fluorescence (AID 1140).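 Note: score merges 667 nm feature emission with signal to noise over triplicate slides.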 To be noted: WGA-A647 binding, 635 nm fluorescence, higher = more signal.
Test [9] addresses Luciferin 4-monooxygenase (Photinus pyralis) (UniProt P08659). The experiment in a line: firefly luciferase enzyme inhibitors, primary screen, biochemical, luminescence, purified enzyme, 2006 set (AID 1141).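 Note: cell-free assay with purified firefly luciferase at 100 ng per well in PBS; test concentration not given here.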 To be noted: SteadyGlo luminescence, 30 min, higher = more signal, called active from +8 up or from −8 down.
The subject of test [10] is Wnt5a (protein binding on small-molecule microarray). The experiment in a line: Wnt5a binders on small-molecule microarray, primary screen, biophysical, 635/667 nm fluorescence (AID 1142).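 Note: fluorescence read at 667 nm with signal to noise per printed feature.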 To be noted: 635 nm fluorescence, higher = more signal.
Test [11] is described as follows: cell viability in Huh7 cells, primary screen, cytotoxicity control for HCV replication inhibitor project, CellTiter-Glo luminescence, basal, 48 h (AID 1143).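 Note: Huh7 hepatoma cells carrying a hepatitis C replication reporter with no stimulus; test concentration not given here.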 The settings on record: Huh7 HCV replicon, higher = more signal, called active from +8 up or from −8 down.
The nature of test [12]: P. aeruginosa biofilm formation inhibitors, primary screen, PAO1 strain, BacTiter-Glo luminescence, LB-PBS (AID 1144). The settings on record: 12 h, higher = more signal.
Test [13] can be described thus: CREB reporter modulators without forskolin, primary screen, cell-based, PC12, CRE-LacZ reporter, unstimulated (AID 1145). To be noted: no forskolin, luminescence, 4.5 h, higher = more signal, called active from +8 up or from −8 down.
The nature of test [14]: CREB reporter modulators under forskolin, primary screen, cell-based, PC12, CRE-LacZ reporter, forskolin-stimulated (AID 1146).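 Note: PC12 cells with 6xCRE LacZ reporter stimulated by forskolin 10 µM; beta-galactosidase reporter signal reflecting CREB driven transcription.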 The settings on record: luminescence, 4.5 h, higher = more signal, called active from +8 up or from −8 down.
The target of test [15] is Streptavidin (Streptomyces avidinii) (UniProt P22629). The experiment in a line: streptavidin binders on small-molecule microarray, primary screen, artefact control for SMM compound annotation, biophysical, 635/667 nm fluorescence (AID 1147).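 Note: signal reflects streptavidin binding to arrayed compounds as a control protein.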 The settings on record: streptavidin binding, higher = more signal.
Test [16] is described as follows: small-molecule binders of probe aInhba, primary screen, biochemical, small-molecule microarray, 635/667 nm fluorescence (AID 1148).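 Note: score merges 667nm spot fluorescence with signal-to-noise for antibody binding to printed compounds.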 The settings on record: higher = more signal.
In test [17] the target is Torsin-1A (Homo sapiens) (UniProt O14656). The experiment in a line: torsin A binders from cell lysate, primary screen, small-molecule microarray, wild-type, 635/667 nm (AID 1149). The settings on record: COS7 hTOR1A-WT lysate, 635 nm fluorescence, higher = more signal.
Test [18] has the same target. In words: small-molecule binders of mutant TOR1A in lysate, primary screen, cell lysate, small-molecule microarray, COS7 lysate, 635/667 nm fluorescence (AID 1150).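 Note: score pools 667 nm emission and signal to noise measuring lysate protein binding.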 The settings on record: COS7 hTOR1A mutant lysate, 635 nm fluorescence, higher = more signal.
The test system of test [19] is Sonic hedgehog protein (Shh). In words: small-molecule binders of Shh protein, primary screen, biochemical, small-molecule microarray, 635/667 nm fluorescence (AID 1151).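 Note: Shh protein binding to compounds spotted on small-molecule microarray slides; score combines spot fluorescence intensity with signal-to-noise across triplicate slides.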 The settings on record: small-molecule microarray binding, 635 nm fluorescence; higher = more signal.

Data on five molecules can be found in PubChem BioAssay.

SMILES strings stand for the structures. Calls of active or inactive are those of the source. Unless noted, the rule behind the calls is not given here.

Chain of Focal adhesion kinase 1 (Homo sapiens) (Q05397 whole entry, looked up): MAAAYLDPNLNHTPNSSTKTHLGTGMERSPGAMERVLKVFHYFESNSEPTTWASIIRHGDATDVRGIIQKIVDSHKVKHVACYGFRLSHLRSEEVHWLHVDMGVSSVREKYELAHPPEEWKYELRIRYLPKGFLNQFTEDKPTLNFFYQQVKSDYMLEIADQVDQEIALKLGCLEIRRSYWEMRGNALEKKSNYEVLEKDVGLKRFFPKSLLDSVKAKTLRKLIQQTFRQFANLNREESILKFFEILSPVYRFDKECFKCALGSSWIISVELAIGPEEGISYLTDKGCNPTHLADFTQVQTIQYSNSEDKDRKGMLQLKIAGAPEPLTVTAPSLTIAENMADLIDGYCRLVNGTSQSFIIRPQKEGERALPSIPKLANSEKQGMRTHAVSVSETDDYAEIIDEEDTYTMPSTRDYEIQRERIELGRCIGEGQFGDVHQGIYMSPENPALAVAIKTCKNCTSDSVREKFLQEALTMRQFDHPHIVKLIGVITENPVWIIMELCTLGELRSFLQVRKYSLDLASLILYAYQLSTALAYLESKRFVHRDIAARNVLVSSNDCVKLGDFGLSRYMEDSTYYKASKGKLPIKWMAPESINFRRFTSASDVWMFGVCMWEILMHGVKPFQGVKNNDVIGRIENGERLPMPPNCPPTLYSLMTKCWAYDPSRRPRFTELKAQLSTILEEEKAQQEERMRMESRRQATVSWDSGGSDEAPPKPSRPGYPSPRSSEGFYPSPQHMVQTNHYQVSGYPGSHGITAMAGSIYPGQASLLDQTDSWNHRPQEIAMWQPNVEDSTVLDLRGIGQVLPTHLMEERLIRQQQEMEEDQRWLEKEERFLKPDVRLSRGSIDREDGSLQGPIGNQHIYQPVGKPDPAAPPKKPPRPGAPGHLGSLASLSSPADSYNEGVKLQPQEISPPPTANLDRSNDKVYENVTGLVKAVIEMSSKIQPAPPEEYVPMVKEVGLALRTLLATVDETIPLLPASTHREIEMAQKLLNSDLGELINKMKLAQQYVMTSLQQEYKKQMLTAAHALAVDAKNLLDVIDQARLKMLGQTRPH
Chain of Luciferin 4-monooxygenase (Photinus pyralis) (P08659 whole entry, looked up): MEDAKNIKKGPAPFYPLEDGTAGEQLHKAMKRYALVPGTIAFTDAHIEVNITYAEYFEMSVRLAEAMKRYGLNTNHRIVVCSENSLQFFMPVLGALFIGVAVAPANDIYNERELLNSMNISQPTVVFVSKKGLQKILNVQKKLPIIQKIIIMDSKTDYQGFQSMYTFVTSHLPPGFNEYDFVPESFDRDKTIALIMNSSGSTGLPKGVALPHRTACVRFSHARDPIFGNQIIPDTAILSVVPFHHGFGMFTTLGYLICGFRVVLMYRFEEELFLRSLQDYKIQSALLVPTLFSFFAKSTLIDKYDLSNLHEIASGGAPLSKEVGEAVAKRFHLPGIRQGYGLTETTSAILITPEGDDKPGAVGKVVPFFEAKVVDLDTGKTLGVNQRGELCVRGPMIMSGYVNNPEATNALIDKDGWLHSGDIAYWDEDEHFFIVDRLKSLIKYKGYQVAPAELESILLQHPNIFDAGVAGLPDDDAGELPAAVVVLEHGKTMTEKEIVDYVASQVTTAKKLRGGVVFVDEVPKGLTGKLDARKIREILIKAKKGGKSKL
Chain of Follistatin (Homo sapiens) (P19883 whole entry, looked up): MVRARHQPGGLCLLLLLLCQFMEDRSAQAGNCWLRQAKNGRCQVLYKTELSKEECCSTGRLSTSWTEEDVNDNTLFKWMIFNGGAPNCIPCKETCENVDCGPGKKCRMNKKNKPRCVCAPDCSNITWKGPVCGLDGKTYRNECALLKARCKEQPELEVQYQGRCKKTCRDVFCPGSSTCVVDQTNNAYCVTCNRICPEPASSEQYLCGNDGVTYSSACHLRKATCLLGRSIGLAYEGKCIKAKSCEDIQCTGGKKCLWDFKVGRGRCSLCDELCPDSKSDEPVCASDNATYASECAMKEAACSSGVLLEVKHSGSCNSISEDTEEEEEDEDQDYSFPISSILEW
Chain of Fibroblast growth factor 2 (Homo sapiens) (P09038 whole entry, looked up): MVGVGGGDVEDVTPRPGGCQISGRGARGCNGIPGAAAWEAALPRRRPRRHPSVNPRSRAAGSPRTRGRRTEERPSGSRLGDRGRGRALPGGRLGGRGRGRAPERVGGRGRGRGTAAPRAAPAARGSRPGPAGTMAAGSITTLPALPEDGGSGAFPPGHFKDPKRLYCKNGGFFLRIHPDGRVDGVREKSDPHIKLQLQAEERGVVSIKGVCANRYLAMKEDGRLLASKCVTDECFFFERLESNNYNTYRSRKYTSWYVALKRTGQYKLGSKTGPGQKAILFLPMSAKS
Chain of Torsin-1A (Homo sapiens) (O14656 whole entry, looked up): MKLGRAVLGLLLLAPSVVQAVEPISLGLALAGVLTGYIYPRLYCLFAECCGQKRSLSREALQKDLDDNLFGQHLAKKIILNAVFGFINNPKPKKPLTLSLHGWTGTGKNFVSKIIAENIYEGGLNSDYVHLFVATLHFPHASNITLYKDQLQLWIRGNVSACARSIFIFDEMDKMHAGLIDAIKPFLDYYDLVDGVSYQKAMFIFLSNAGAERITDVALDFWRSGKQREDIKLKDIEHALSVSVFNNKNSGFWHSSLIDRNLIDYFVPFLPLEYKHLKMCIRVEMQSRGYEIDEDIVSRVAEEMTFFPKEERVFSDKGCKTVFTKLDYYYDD
Chain of Streptavidin (Streptomyces avidinii) (P22629 whole entry, looked up): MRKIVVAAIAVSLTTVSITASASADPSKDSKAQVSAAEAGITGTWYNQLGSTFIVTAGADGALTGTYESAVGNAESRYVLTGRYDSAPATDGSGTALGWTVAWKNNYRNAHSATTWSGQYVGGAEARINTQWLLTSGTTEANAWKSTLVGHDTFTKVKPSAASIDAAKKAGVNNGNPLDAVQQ

With `CCOC(=O)[C@H](CC(C)C)NC(=O)CCC1CC(OC(=O)NCCc2ccc(F)cc2)CC2(CCCC(COC(=O)NCCc3ccc(Cl)cc3)O2)O1` (stereo not given in full), the composite z-score is 0.704 in test [1]; 0.596 in test [2]; 0.688 in [3]; 0.75 in test [4]; 0.692 in test [5]; 0.84 in test [6]. Further, the composite z-score is 1.34 with Lefty1; 0.61 in [8]; 0.555 in test [10]; 0.645 in [15]; -0.125 in [16]; 0.601 with Torsin-1A (Homo sapiens) [17]. The composite z-score with Torsin-1A (Homo sapiens) [18] came out at 0.385; in test [19], 1.62. Besides, the z-score in test [7] was -0.156; in [9], 0.442 (inactive); in test [11], -1.54 (inactive); in [12], -0.204 (inactive); in [13], 1.75 (inactive); in test [14] it was 0.214 (inactive).
As to `O=C1C[C@@H](O)[C@@H](O)[C@@H]2[C@@H]3C(=O)N(Cc4ccccc4)C(=O)[C@@H]3CC[C@@H]12`, the composite z-score stood at 0.467 in test [1]; 0.789 in [2]; 0.0901 in test [3]; 0.547 in [4]; 0.892 in test [5]; 0.895 in [6]. The composite z-score turned out to be 0.551 in the test with Lefty1; 0.0697 in test [8]; 0.19 in test [10]; 0.413 in test [15]; 0.0391 in test [16]; 0.498 in the test with Torsin-1A (Homo sapiens) [17]. Moreover, the composite z-score with Torsin-1A (Homo sapiens) [18] turned out to be 0.35; in [19], 0.772. Besides, the z-score is -0.305 in test [7]; -0.0665 (inactive) in test [9]; 0.398 (inactive) in [11]; -0.593 (inactive) in test [12]; 1.06 (inactive) in [13]; 0.113 (inactive) in test [14].
For `CC(CCC(=O)OC[C@H]1O[C@H](C#Cc2ccccc2)C=C[C@@H]1Oc1ccc(C)cc1)=NO[C@H](C)c1cn([C@H](CO)Cc2ccccc2)nn1`, the composite z-score was 0.126 in test [1]; 0.921 in test [2]; 0.648 in test [3]; 0.856 in [4]; 0.6 in [5]; 0.52 in test [6]. Also, the composite z-score is 0.724 in the test with Lefty1; 0.442 in test [8]; -0.313 in test [10]; 0.0184 in test [15]; -0.149 in [16]; -0.234 with Torsin-1A (Homo sapiens) [17]. Also, the composite z-score in the test with Torsin-1A (Homo sapiens) [18] worked out at 0.683; in test [19] it was 0.327. The z-score was 0.6 in test [7]; -0.085 (inactive) in test [9]; -0.874 (inactive) in [11]; 0.195 (inactive) in test [12]; 0.15 (inactive) in test [13]; 1.15 (inactive) in test [14].
On to `COC(=O)CC=C[C@@H](C)[C@@H](C=NO[C@H](C)c1cn([C@@H]2COC[C@H]2O)nn1)NS(=O)(=O)c1ccc(C)cc1`, for which the composite z-score in test [1] was 1.41; in test [2] it was -0.0194; in test [3], -0.217; in test [4], 0.533; in test [5] it was 1.08; in test [6] it was 0.845. The composite z-score with Lefty1 is 1.26; in test [8], 0.521; in [10] it was -0.0155; in [15], -0.262; in test [16], 0.0173; with Torsin-1A (Homo sapiens) [17], 0.68. Also, the composite z-score was found to be 0.429 in the test with Torsin-1A (Homo sapiens) [18] and 0.691 in test [19]. The z-score in [7] was 0.109; in [9] it was 0.316 (inactive); in [11], 0.23 (inactive); in [12] it was -0.668 (inactive); in [13], 1.08 (inactive); in test [14], -0.112 (inactive).
On to `COc1cccc([C@H]2Oc3ccc(OC)cc3C(=NOC[C@@H](O)COCc3ccco3)[C@@H]2O)c1`, for which the composite z-score in test [1] was 0.232; in test [2], -1.3; in [3] it was 0.3; in test [4] it was -2.19; in [5] it was -0.707; in test [6], -0.51. For the same molecule, the composite z-score with Lefty1 is -0.488; in test [8] it was -0.418; in [10], -0.217; in test [15], -0.903; in test [16] it was -0.205; with Torsin-1A (Homo sapiens) [17], -1.7. Also, the values for the composite z-score (with Torsin-1A (Homo sapiens) [18]; in [19]) were -1.38 and -0.0734, respectively. For the same molecule, the z-score in test [7] was -0.843; in [9], -2.4 (inactive); in [11] it was -0.564 (inactive); in test [12], 0.357 (inactive); in [13] it was 4.9 (inactive); in test [14], 0.493 (inactive).
